DRD3 antagonist: D3 dopamine receptor (human) antagonism. P35462. D3R cells, DiscoveRx beta-arrestin luminescence, antagonist mode; active compounds read low. max response, negative = inhibition, %. hit rate 2.5% among 360,000. AID 652054; in the data active means max response below about -50%; inconclusive means no clear call, values can overlap the other calls
Target sequence (P35462 whole entry, looked up): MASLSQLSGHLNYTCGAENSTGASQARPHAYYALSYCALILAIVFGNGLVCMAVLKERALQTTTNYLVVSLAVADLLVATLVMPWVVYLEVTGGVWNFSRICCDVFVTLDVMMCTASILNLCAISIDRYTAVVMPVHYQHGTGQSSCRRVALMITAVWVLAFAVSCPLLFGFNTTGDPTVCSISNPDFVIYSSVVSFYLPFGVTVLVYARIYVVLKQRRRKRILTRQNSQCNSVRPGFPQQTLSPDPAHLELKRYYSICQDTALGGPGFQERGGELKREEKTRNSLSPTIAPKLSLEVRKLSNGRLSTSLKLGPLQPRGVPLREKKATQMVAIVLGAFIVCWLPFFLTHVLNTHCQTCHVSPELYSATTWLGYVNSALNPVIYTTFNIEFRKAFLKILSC
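Cells plated overnight at 1500 cells/well, then exposed to library compounds with dopamine controls for 90 minutes at 37 degrees C. DiscoveRx reagent added for 30–60 minutes at room temperature; luminescence read, quantitative HTS format.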
a7 integrin act: integrin-mediated muscular dystrophy alleviation activation | alpha7betagal myoblasts, beta-gal FDG fluorescence, 48 h | hit rate 0.064% among 350,000 | AID 624291 | Potency, µM (highest dose often 38.3 µM), usual class: activators; active means well fitted activation curve with a large enough effect; inconclusive means small, poorly fitted or top-dose-only effect; inactive means no such curve, though single readings can be large or run the other way; further: nearly all actives have a fitted effect of over 60% in size
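alpha7betagal+/- myoblasts (passage 13, 250/well) treated 48 h at 37C with compounds at 1:260 dilution of DMSO stock. Lysed, then beta-galactosidase activity read as FDG fluorescence (ex 480/em 540) after 30 min, with pre-read for autofluorescence.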
DRD3 agonist: agonists of human D3 dopamine receptor. P35462. D3R DiscoveRx beta-arrestin cells, luminescence, 90 min. max activation, %. hit rate 0.58% among 410,000. AID 652048; in the data active means max activation above about 30%
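Agonist-mode cell screen: cells plated at 1500/well and incubated overnight at 37 °C, then exposed to library compounds for 90 min at 37 °C. Detection reagent was added for 30–60 min at room temperature, and luminescence was read.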
Of the large screens only hits and unclear results are named; the others gave an inactive call. An excerpt weighted towards active compounds, which were near 2.9% of everything screened.

NS(=O)(=O)c1ccc(CCNC(=O)C(=O)c2c[nH]c3ccccc23)cc1	none
Cc1ccc(C(Nc2ccccn2)c2ccc3cccnc3c2O)cc1 (centres undefined)	none (no result: DRD3 antagonist, a7 integrin act)
O=C(CC12CC3CC(CC(Br)(C3)C1)C2)NCc1ccccc1	none
CC1(C(=O)N2CCOCC2)CCCCC1	a7 integrin act inconclusive
COc1ccccc1-c1cc(C(F)(F)F)nc(S(=O)(=O)CCCC(=O)NC(C)C)n1	DRD3 antagonist -67
O=C(NN1CCOCC1)c1ccc(Br)s1	none
CCN1CCN(C(=O)c2cc3c(s2)-c2c(C)cccc2OC3)CC1	a7 integrin act inconclusive
O=C(COC(=O)c1cccc2c1C(=O)c1ccccc1C2=O)NC1CCCCC1	none
Cc1onc(-c2ccccc2)c1C(=O)NCc1cccnc1	DRD3 antagonist -75
COc1ccc(C(C)=O)cc1CSc1nnc2c(Cl)cc(Cl)cn12	none
COc1ccc(CN2CC(C(=O)NCCCN3CCN(Cc4ccccc4)CC3)CC2=O)cc1 (centres undefined)	none
Cc1cccnc1Nc1nc(-c2ccccc2)cs1	none
O=C(CN1CCN(S(=O)(=O)c2ccc(Br)cc2)CC1)Nc1ccc(F)cc1F	DRD3 antagonist -50.9
CCCCNc1c(-c2ccc(OC)c(SC(C)CC)c2)nc2ccc(C)cn12 (centres undefined)	none
COc1ccccc1N1CCN(CC(=O)c2c(N)n(C)c(=O)n(C)c2=O)CC1	none
CSc1nc(-c2ccccc2)nc(SC)c1C(C)=O	none
NC(=O)c1cc(NC(=O)CCNS(=O)(=O)c2cccc(C(F)(F)F)c2)cc(C(N)=O)c1	none
Cc1ccc(Sc2ccc(CN3CCCCC3)cc2[N+](=O)[O-])cc1	DRD3 antagonist -106.0
CN1CCN(/C=N/c2c(C#N)cnn2-c2ccccc2)CC1	DRD3 antagonist inconclusive
Cc1[nH]nc2c1C1(CCN(Cc3ccccc3)CC1)C(C#N)=C(N)O2	none
O=C(Nc1cccnc1)c1cc(-c2cccs2)on1	DRD3 antagonist -61
COc1ccc(Cl)cc1N1C(=O)C2CCCN2C1c1sccc1C (centres undefined)	DRD3 antagonist -63.4
O=C(C1=C[C@@H](C2CCCCC2)C[C@@H](OCc2ccc(CO)cc2)O1)N1CCN(Cc2ccccc2)CC1	none
Cc1nnsc1S(=O)c1ccc(Cl)c(Cl)c1 (centres undefined)	DRD3 antagonist inconclusive
Cc1cc(C)c2nc(N3CCN(C)CC3)c(C#N)cc2c1	none
CNc1ccc(/C=C(\C#N)c2ccccn2)cc1[N+](=O)[O-]	none
CCOC(=O)c1sc(=S)n(C)c1NC(=O)c1cccc(Br)c1	none
Nc1ccc2oc3ncccc3c(=O)c2c1	DRD3 antagonist -97.9
COc1ccccc1-c1cc(C(F)(F)F)nc(S(=O)(=O)CCCC(=O)Nc2cc(Br)ccc2O)n1	none (no result: DRD3 antagonist, a7 integrin act)
OCCOCCN1CCN(C(c2ccccc2)c2ccc(Cl)cc2)CC1 (centres undefined)	DRD3 antagonist -89 (no result: a7 integrin act)
CCN(CC)c1ccc(C(=O)OCC(=O)N2CCCC2)cc1	none
Cc1ccc(-n2ncc(Br)c(Br)c2=O)cc1	DRD3 antagonist -75.8
CN1C[C@H](C(=O)NC2(C)OC3(O)[C@@H]4CCCN4C(=O)[C@H](Cc4ccccc4)N3C2=O)CC2c3cccc4[nH]cc(c34)C[C@H]21 (some centres undefined)	DRD3 antagonist -57 (no result: a7 integrin act)
Cc1ccc(C(=O)c2cc3c(cc2N)OCCO3)cc1	none
CCC(C)Nc1nc(SC(C(C)=O)C(C)=O)nc(N(C)C)n1 (centres undefined)	none
COc1ccccc1NC(=O)CSc1nnc(-c2ccccn2)o1	DRD3 agonist 32
COc1ccc2c(c1)C1(Nc3ccccc3-c3nc4ccccc4n31)C(=O)N2 (centres undefined)	DRD3 antagonist -58.8
CCc1nc(N2CCN(C(=O)c3ccco3)CC2)c(C#N)c2c1COC(C)(C)C2	a7 integrin act inconclusive
Oc1ccc(Cl)cc1CNCc1ccc(Cl)nc1	DRD3 antagonist -64.6
O=C(CSc1nc2ccccc2c(=O)[nH]1)Nc1cccc([N+](=O)[O-])c1	none
O=C(NNC(=O)c1cccnc1)Nc1ccc(Cl)c(Cl)c1	none
CCCCC1=NN2C(=N)CC(=O)N=C2S1	none
CN(C)c1ccc2nc3ccc(=[N+](C)C)cc-3sc2c1	DRD3 antagonist -60
FC(F)(F)c1ccc(-c2cccc3c2C2CC3CCN2C(=S)NCCc2ccccc2)cc1 (centres undefined)	none (no result: a7 integrin act)
COc1ccc(Br)cc1Cn1nnc(C(=O)Nc2ccc3c(c2)OCCO3)c1N	none
CCCCCC(C)N (centres undefined)	none (no result: DRD3 antagonist, a7 integrin act)
O=C(NCc1cccnc1)c1cc(C2CCCN(C(=O)c3cccs3)C2)on1 (centres undefined)	DRD3 antagonist -122.9 (no result: a7 integrin act)
O=C(NCc1ccccn1)c1c(O)c2cccc3c2n(c1=O)CC3	DRD3 antagonist -56.3

Assay outcomes from PubChem BioAssay.
